Source: PMC7862700, “An all-to-all approach to the identification of sequence-specific readers for epigenetic DNA modifications on cytosine”

Legend:
Test in all cases: DAPPL (digital affinity profiling via proximity ligation, sequencing); 10 mM Tris-HCl pH 7.5, 50 mM NaCl, 1 mM DTT, 4% glycerol, room temperature, 30 min; GST-TFs on glutathione beads, 16-mer random dsDNA library, 0.1% formaldehyde crosslink after washing; high values mean tight binding
[1] = molecular target: T1, FEV (Homo sapiens, UniProt Q99581 1-238); conditions: protein: recombinant; tags: N-terminal GST; dsDNA, one strand shown
T1 sequence: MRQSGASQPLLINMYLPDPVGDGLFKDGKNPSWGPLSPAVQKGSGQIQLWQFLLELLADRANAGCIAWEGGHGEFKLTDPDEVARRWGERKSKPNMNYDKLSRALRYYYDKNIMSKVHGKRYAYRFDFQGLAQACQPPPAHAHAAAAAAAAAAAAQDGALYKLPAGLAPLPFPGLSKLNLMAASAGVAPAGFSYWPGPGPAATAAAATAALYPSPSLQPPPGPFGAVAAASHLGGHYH
Procedure, shortened: (§1)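 Beads coated with glutathione captured GST-fused human transcription factors that had been expressed in yeast, and the factors were then given DNA barcodes and pooled with a tag-only sample. The pools were incubated with 200 nmole of a random double-stranded 16-mer DNA library in Tris/NaCl/DTT/glycerol buffer for 30 min at room temperature, washed, crosslinked with 0.1% formaldehyde and proximity-ligated with BsaI/T4 ligase at 37 °C for 1 h. PCR amplification and Illumina NextSeq500 sequencing came last. Binding signal is each hexamer's read frequency for a factor divided by its frequency for the tag-only sample.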

[2] = molecular target: ETV5 (Homo sapiens, UniProt P41161 1-510); conditions: protein: recombinant; tags: N-terminal GST; dsDNA, one strand shown
ETV5, sequence (P41161 whole entry): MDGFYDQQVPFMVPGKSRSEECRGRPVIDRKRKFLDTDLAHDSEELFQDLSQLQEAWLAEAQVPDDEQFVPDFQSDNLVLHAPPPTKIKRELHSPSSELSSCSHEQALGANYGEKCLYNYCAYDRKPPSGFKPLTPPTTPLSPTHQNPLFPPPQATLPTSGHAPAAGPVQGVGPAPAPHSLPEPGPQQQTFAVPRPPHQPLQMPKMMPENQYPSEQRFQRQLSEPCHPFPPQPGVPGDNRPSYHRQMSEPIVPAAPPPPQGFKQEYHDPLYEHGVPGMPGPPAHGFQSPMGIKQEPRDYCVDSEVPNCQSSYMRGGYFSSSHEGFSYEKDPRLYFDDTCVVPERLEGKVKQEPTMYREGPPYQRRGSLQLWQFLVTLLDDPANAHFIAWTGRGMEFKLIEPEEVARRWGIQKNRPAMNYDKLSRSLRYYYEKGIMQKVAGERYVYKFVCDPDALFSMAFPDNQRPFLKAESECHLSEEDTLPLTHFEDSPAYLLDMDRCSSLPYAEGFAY
Procedure, shortened: as §1

[3] = molecular target: HSF1 (Homo sapiens, UniProt Q00613 1-529); conditions: protein: recombinant; tags: N-terminal GST; chain copies: 3; dsDNA, one strand shown
HSF1, sequence (Q00613 whole entry): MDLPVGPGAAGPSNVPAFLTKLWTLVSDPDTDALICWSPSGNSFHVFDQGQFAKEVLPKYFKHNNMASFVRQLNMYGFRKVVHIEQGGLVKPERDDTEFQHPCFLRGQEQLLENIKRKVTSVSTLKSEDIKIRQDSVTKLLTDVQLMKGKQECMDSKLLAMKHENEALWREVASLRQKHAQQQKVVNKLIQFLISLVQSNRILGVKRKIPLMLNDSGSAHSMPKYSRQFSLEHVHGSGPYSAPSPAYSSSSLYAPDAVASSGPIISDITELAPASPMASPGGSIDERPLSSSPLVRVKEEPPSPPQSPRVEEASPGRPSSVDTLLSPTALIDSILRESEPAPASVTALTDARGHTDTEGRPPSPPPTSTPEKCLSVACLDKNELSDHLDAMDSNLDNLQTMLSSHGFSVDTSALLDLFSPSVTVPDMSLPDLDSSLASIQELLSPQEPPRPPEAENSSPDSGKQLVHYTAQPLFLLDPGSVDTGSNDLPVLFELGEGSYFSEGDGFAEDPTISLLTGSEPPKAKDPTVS
Procedure, shortened: as §1

[4] = molecular target: T2, SPIC (Homo sapiens, UniProt Q8N5J4 1-248); conditions: protein: recombinant; tags: N-terminal GST; dsDNA, one strand shown
T2 sequence: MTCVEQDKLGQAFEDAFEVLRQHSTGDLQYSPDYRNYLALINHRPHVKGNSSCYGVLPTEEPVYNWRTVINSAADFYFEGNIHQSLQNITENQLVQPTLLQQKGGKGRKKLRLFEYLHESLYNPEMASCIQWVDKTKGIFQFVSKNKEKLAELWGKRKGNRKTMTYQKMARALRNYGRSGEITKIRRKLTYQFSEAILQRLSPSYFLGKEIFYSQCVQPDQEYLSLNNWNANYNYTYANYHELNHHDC
Procedure, shortened: as §1

[5] = molecular target: ELF4 (Homo sapiens, UniProt Q99607 1-663); conditions: protein: recombinant; tags: N-terminal GST; dsDNA, one strand shown
ELF4, sequence (Q99607 whole entry): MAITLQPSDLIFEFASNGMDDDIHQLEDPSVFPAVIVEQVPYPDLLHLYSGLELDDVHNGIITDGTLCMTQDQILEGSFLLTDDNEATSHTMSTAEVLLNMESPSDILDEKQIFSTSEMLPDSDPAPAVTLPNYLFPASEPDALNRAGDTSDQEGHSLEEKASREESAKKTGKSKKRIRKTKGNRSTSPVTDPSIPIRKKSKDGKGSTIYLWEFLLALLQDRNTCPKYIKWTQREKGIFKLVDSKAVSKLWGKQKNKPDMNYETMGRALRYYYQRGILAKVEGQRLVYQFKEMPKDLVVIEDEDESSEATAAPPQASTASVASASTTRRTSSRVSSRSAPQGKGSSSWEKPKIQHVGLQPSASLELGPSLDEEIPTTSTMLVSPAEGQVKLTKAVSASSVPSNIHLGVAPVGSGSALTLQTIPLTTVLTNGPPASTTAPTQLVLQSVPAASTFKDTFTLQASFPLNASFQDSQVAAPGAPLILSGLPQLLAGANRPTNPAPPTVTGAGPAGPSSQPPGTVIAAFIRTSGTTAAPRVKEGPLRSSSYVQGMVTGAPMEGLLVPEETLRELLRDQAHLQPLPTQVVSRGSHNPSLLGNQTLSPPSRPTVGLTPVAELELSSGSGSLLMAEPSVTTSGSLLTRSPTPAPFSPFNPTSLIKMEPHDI
Procedure, shortened: as §1

[6] = molecular target: T3, ELK4 (Homo sapiens, UniProt P28324-2 1-405); conditions: protein: recombinant; tags: N-terminal GST; dsDNA, one strand shown
T3 sequence: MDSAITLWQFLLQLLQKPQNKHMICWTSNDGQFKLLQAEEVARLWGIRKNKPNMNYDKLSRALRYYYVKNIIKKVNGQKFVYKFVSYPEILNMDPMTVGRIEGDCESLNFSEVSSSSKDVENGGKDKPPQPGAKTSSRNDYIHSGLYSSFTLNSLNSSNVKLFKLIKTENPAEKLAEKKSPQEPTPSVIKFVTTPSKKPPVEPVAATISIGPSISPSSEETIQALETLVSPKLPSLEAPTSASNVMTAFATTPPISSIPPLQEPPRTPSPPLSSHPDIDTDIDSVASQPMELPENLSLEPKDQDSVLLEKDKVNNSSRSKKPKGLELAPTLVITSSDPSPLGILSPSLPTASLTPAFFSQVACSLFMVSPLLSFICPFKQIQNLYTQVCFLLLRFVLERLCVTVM
Procedure, shortened: as §1

[7] = molecular target: T4, ETV2 (Homo sapiens, UniProt O00321 1-342); conditions: protein: recombinant; tags: N-terminal GST; dsDNA, one strand shown
T4 sequence: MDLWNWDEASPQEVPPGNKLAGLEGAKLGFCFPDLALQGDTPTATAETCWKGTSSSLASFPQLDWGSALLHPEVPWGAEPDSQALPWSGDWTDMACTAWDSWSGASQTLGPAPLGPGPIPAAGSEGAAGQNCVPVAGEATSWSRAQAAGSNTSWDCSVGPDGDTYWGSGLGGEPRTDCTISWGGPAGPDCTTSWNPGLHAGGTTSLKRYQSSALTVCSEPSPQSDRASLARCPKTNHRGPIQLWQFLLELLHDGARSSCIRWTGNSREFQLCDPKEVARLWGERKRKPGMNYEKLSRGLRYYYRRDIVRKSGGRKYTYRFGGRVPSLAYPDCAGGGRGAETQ
Procedure, shortened: as §1

[8] = molecular target: T5, ELF3 (Homo sapiens, UniProt P78545 1-371); conditions: protein: recombinant; tags: N-terminal GST; dsDNA, one strand shown
T5 sequence: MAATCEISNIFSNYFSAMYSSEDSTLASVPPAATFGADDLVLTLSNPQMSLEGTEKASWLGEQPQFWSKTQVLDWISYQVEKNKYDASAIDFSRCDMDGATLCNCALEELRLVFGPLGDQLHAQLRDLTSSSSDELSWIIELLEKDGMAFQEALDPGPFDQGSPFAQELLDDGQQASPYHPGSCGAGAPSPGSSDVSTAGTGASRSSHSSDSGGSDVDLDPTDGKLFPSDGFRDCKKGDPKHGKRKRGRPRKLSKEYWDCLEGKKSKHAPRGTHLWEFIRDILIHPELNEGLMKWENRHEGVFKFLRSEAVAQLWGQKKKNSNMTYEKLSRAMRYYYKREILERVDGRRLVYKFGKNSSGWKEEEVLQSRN
Procedure, shortened: as §1

[9] = molecular target: CRX (Homo sapiens, UniProt O43186 1-299); conditions: protein: recombinant; tags: N-terminal GST; dsDNA, one strand shown
CRX, sequence (O43186 whole entry): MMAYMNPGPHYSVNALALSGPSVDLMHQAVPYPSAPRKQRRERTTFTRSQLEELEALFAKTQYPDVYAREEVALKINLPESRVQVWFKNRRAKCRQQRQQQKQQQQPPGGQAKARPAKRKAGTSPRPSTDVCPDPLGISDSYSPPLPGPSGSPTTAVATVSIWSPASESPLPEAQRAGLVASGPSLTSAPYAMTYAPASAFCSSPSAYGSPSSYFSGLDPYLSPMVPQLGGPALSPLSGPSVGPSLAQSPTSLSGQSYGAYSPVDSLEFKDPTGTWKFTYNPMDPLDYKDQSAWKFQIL
Procedure, shortened: as §1

[10] = molecular target: ETV1 (Homo sapiens, UniProt P50549 1-477); conditions: protein: recombinant; tags: N-terminal GST; dsDNA, one strand shown
ETV1, sequence (P50549 whole entry): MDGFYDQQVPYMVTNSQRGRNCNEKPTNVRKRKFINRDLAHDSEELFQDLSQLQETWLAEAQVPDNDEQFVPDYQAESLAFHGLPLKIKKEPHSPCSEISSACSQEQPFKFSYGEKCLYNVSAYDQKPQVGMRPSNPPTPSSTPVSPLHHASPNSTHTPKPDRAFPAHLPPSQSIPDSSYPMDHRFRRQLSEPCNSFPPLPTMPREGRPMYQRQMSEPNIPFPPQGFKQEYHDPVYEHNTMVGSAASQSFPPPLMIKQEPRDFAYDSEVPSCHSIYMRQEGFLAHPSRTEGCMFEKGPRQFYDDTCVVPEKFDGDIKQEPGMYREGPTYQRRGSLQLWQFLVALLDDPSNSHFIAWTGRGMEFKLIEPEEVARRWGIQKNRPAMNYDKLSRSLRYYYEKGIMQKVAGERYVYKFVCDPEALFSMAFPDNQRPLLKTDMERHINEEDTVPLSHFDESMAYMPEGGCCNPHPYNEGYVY
Procedure, shortened: as §1

[11] = molecular target: T6, ERF (Homo sapiens, UniProt P50548 1-548); conditions: protein: recombinant; tags: N-terminal GST; dsDNA, one strand shown
T6 sequence: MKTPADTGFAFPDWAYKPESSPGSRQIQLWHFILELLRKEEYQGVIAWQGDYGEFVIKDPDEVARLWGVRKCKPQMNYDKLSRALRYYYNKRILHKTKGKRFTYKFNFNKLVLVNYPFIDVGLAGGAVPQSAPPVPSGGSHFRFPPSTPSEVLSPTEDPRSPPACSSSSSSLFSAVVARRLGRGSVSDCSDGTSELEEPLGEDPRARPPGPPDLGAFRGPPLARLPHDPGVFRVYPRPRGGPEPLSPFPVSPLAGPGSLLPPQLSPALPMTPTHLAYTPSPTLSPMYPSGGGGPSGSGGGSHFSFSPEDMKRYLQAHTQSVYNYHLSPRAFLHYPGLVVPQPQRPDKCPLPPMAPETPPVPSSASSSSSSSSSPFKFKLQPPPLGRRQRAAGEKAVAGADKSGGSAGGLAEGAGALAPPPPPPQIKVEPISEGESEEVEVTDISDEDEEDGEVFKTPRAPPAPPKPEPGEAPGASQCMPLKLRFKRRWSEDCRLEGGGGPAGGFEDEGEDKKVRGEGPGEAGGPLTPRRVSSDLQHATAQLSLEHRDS
Procedure, shortened: as §1

[12] = molecular target: T7, ETV3L (Homo sapiens, UniProt Q6ZN32 1-361); conditions: protein: recombinant; tags: N-terminal GST; dsDNA, one strand shown
T7 sequence: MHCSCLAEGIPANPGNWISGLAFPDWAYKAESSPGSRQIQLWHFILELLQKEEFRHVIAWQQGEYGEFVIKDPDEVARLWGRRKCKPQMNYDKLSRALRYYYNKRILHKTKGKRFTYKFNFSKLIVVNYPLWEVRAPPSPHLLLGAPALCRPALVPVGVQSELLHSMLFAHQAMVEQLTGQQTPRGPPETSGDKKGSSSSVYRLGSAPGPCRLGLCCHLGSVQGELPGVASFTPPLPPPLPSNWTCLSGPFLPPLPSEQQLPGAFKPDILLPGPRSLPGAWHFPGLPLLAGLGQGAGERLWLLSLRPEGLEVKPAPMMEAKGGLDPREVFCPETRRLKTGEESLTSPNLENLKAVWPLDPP
Procedure, shortened: as §1

[13] = molecular target: T8, ETS2 (Homo sapiens, UniProt P15036 1-469); conditions: protein: recombinant; tags: N-terminal GST; dsDNA, one strand shown
T8 sequence: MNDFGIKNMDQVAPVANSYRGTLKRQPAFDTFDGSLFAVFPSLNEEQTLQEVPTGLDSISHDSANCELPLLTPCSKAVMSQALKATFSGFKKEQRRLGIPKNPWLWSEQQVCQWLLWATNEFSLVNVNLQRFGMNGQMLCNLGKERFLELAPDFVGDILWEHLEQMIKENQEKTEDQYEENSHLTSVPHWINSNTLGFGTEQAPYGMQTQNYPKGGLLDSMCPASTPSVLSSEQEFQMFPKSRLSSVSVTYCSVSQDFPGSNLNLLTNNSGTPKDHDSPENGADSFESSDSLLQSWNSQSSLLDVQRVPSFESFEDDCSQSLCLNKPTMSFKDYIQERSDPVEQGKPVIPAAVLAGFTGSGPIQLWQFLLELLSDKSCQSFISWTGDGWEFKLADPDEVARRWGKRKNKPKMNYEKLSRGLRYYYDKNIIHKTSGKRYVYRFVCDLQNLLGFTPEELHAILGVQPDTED
Procedure, shortened: as §1

[14] = molecular target: T9, SPDEF (Homo sapiens, UniProt O95238 1-335); conditions: protein: recombinant; tags: N-terminal GST; dsDNA, one strand shown
T9 sequence: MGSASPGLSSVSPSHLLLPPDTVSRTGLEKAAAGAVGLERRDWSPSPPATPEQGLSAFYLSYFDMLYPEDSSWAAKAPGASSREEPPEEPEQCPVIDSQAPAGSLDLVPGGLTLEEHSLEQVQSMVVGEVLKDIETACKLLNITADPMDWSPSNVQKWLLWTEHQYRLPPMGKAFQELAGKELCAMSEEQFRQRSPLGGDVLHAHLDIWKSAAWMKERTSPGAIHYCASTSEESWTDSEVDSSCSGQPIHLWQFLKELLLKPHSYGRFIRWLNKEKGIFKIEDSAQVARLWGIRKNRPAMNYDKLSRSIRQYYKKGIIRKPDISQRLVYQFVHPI
Procedure, shortened: as §1

[15] = molecular target: T10, ETV7 (Homo sapiens, UniProt Q9Y603 1-341); conditions: protein: recombinant; tags: N-terminal GST; dsDNA, one strand shown
T10 sequence: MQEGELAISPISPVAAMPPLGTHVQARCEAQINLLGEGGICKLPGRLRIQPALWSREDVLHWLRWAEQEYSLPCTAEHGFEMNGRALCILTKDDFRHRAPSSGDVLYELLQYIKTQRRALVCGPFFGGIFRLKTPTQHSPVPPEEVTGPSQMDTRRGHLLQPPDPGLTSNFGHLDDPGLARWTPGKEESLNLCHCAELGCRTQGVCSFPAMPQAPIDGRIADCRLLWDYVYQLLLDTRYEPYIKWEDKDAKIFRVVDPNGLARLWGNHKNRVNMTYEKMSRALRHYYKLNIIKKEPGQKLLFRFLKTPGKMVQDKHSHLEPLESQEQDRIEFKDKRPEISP
Procedure, shortened: as §1

[16] = molecular target: T11, ELF5 (Homo sapiens, UniProt Q9UKW6-2 1-255); conditions: protein: recombinant; tags: N-terminal GST; dsDNA, one strand shown
T11 sequence: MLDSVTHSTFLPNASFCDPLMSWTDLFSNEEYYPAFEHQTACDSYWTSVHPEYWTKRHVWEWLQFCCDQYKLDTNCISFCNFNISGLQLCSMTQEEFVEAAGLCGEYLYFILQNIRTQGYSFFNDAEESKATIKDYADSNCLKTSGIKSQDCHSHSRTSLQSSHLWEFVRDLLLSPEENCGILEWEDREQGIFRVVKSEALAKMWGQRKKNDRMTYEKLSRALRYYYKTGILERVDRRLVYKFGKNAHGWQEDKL
Procedure, shortened: as §1

[17] = molecular target: T12, ETV3 (Homo sapiens, UniProt P41162-2 1-143); conditions: protein: recombinant; tags: N-terminal GST; dsDNA, one strand shown
T12 sequence: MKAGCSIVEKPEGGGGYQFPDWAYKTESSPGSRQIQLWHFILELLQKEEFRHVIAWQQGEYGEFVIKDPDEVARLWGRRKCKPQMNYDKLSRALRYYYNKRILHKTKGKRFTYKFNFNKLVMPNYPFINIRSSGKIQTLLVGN
Procedure, shortened: as §1

[18] = molecular target: ETV6 (Homo sapiens, UniProt P41212 1-452); conditions: protein: recombinant; tags: N-terminal GST; dsDNA, one strand shown
ETV6, sequence (P41212 whole entry): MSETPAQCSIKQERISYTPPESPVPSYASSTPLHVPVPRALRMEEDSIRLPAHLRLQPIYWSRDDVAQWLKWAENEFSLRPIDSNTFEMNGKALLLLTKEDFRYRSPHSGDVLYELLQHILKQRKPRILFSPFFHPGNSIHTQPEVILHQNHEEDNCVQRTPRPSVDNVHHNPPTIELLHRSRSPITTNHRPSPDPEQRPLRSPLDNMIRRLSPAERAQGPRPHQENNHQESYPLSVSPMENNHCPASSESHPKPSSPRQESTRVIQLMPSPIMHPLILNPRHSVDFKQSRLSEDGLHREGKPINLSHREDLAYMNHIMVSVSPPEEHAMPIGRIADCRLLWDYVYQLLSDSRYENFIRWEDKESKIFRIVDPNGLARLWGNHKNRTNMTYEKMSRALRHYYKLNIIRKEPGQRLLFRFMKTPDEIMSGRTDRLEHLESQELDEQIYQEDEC
Procedure, shortened: as §1

Sequence: GATATT
- binding signal [1]: 1.04 fold enrichment (6-mer frequency, TF over GST control)
- binding signal [2]: 1.14 fold enrichment (6-mer frequency, TF over GST control)
- binding signal [3]: 1.18 fold enrichment (6-mer frequency, TF over GST control)
- binding signal [4]: 1.12 fold enrichment (6-mer frequency, TF over GST control)
- binding signal [5]: 1.12 fold enrichment (6-mer frequency, TF over GST control)
- binding signal [6]: 1.15 fold enrichment (6-mer frequency, TF over GST control)
- binding signal [7]: 1.24 fold enrichment (6-mer frequency, TF over GST control)
- binding signal [8]: 1.07 fold enrichment (6-mer frequency, TF over GST control)
- binding signal [9]: 1.31 fold enrichment (6-mer frequency, TF over GST control)
- binding signal [10]: 1.1 fold enrichment (6-mer frequency, TF over GST control)
- binding signal [11]: 1.05 fold enrichment (6-mer frequency, TF over GST control)
- binding signal [12]: 1.12 fold enrichment (6-mer frequency, TF over GST control)
- binding signal [13]: 1.13 fold enrichment (6-mer frequency, TF over GST control)
- binding signal [14]: 1.26 fold enrichment (6-mer frequency, TF over GST control)
- binding signal [15]: 1.14 fold enrichment (6-mer frequency, TF over GST control)
- binding signal [16]: 1.25 fold enrichment (6-mer frequency, TF over GST control)
- binding signal [17]: 1.14 fold enrichment (6-mer frequency, TF over GST control)
- binding signal [18]: 1.17 fold enrichment (6-mer frequency, TF over GST control)
